# Results from PubChem BioAssay (EPA / NIEHS).
# Inconclusive results are not listed. Activity calls are given as the source filed them. Rule for the calls: active = hit-call score of the fitted dose curve at least 0.9, where 1 is the maximum; inconclusive = response in the unintended direction; inactive = score below 0.9.
# How the values were obtained:
# [1] = ACEA_AR_antagonist_AUC_viability: ACEA Biosciences xCELLigence Real-Time Cell Analysis on Androgen Receptor Antagonism for Viability (AID 2283776);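 note: 22Rv1 human prostate cancer cells growing on impedance electrode plates; area under impedance growth curve at 80 h after dosing as viability; hits lower the growth signal relative to DMSO meaning cytotoxicity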
# Summary of the method: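 Viability endpoint from label-free cell-index monitoring: 22Rv1 cultures treated with an eight-point 1:4 dilution series starting at 100 uM final, AUC at 80 h fitted against DMSO.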
# [2] = ACEA_ER_AUC_viability: ACEA Biosciences xCELLigence Real-Time Cell Analysis on Estrogen Receptor Agonism for Viability (AID 2283782);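 note: hit means loss of impedance signal meaning reduced cell growth or viability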
# Summary of the method: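 Continuous-exposure impedance cell analysis uses T-47D cells in charcoal-stripped serum, eight 1:4 dilutions topping at 100 uM final, biological duplicate. Area under the growth curve at 80 h is fitted against DMSO baseline.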
smiles,measurement,setting,value
CCCCCc1ccc(Cl)cc1,outcome,[1],inactive
same,outcome,[2],inactive
CCCCCCCCCCCCCOP(=O)(O)O,outcome,[1],inactive
same,AC50,[2],48.7 µM (active)
CCCCCCCOC(=O)CCC,outcome,[1],inactive
same,outcome,[2],inactive
Cc1ccc(C(C)c2ccc(C)c(C)c2)cc1C,outcome,[1],inactive
same,AC50,[2],50 µM (active)
O=S(=O)(O)c1ccccc1C=Cc1ccc(-c2ccc(C=Cc3ccccc3S(=O)(=O)O)cc2)cc1,outcome,[1],inactive
same,outcome,[2],inactive
CN(C)c1ccc(C(=N)c2ccc(N(C)C)cc2)cc1,AC50,[1],3.19 µM (active)
same,AC50,[2],32.3 µM (active)
CC=C1CC2C=CC1C2 (stereo not drawn),outcome,[1],inactive
same,outcome,[2],inactive
CCCCC(CC)CCC(CC(C)C)OS(=O)(=O)O (stereo not drawn),outcome,[1],inactive
same,outcome,[2],inactive
O=c1cc(-c2ccccc2)oc2ccccc12,outcome,[1],inactive
Cn1c([N+](=O)[O-])cnc1COC(N)=O,outcome,[1],inactive
same,outcome,[2],inactive
CC1=NN(c2cc(S(=O)(=O)O)ccc2Cl)C(=O)C1N=Nc1ccccc1 (stereo not drawn),outcome,[1],inactive
same,outcome,[2],inactive
OC1CCCCCCCCCCC1,outcome,[1],inactive
same,outcome,[2],inactive
CCOC(=O)CC,outcome,[1],inactive
same,outcome,[2],inactive
O=C(O)CCCC[C@@H]1SC[C@@H]2NC(=O)N[C@@H]21,outcome,[1],inactive
same,outcome,[2],inactive
CCCCCCCCO[C@@H]1O[C@H](CO)[C@@H](O)[C@H](O)[C@H]1O,outcome,[1],inactive
same,outcome,[2],inactive
CCCCCCC1(C)CCC(=O)O1 (stereo not drawn),outcome,[1],inactive
same,outcome,[2],inactive
CC(C)(C)c1ccc(OC(=O)c2ccccc2O)cc1,AC50,[1],0.0777 µM (active)
same,AC50,[2],66.2 µM (active)
CCO[Si](C)(OCC)OCC,outcome,[1],inactive
same,outcome,[2],inactive
c1ccc2c(c1)ccc1cc3c(ccc4ccccc43)cc12,AC50,[1],0.287 µM (active)
COC(=O)c1c(C)cc(O)c(C)c1O,AC50,[1],4.23 µM (active)
same,outcome,[2],inactive
